Our source for the binding signal values is PMC7862700, “An all-to-all approach to the identification of sequence-specific readers for epigenetic DNA modifications on cytosine”.

Common to all, as to assay: DAPPL (digital affinity profiling via proximity ligation, sequencing); 10 mM Tris-HCl pH 7.5, 50 mM NaCl, 1 mM DTT, 4% glycerol, room temperature, 30 min; GST-TFs on glutathione beads, 16-mer random dsDNA library, 0.1% formaldehyde crosslink after washing; high values mean tight binding
One experiment has as its target T1, FEV (Homo sapiens, UniProt Q99581 1-238).
T1 sequence: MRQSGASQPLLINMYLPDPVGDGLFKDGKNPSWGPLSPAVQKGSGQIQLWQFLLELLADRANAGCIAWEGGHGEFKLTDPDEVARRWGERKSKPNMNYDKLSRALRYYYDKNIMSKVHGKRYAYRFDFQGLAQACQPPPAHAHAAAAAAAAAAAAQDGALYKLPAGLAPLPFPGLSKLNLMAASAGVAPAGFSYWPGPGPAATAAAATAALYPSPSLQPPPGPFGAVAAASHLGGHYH
The settings on record: protein: recombinant; tags: N-terminal GST; dsDNA, one strand shown. In short, it runs like this: (§1)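 Pools were built from human transcription factors expressed in yeast as GST fusions, captured on glutathione beads and DNA-barcoded, along with a tag-only sample. Incubation with 200 nmole of a 16-mer random double-stranded DNA library lasted 30 min at room temperature in Tris/NaCl/DTT/glycerol buffer, and was followed by washing, 0.1% formaldehyde crosslinking, proximity ligation, PCR amplification and Illumina NextSeq500 sequencing. Binding signal is the quotient of each hexamer's read frequency for a factor and its frequency for the tag-only sample.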

The next experiment has as its target ETV5 (Homo sapiens, UniProt P41161 1-510). The settings on record: protein: recombinant; tags: N-terminal GST; dsDNA, one strand shown. The method, boiled down: as §1
The target in the next experiment is HSF1 (Homo sapiens, UniProt Q00613 1-529). The settings on record: protein: recombinant; tags: N-terminal GST; chain copies: 3; dsDNA, one strand shown. In short, it runs like this:
as §1

The next experiment has as its target T2, SPIC (Homo sapiens, UniProt Q8N5J4 1-248).
T2 sequence: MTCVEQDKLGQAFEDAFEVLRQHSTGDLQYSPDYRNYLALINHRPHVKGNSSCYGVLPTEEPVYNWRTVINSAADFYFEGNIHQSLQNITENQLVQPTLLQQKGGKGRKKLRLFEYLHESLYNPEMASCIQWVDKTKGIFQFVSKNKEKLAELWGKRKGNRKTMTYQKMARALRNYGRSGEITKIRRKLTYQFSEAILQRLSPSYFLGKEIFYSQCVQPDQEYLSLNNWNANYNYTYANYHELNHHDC
The settings on record: protein: recombinant; tags: N-terminal GST; dsDNA, one strand shown. The method, boiled down:
as §1

For another experiment, the target named is ELF4 (Homo sapiens, UniProt Q99607 1-663). The settings on record: protein: recombinant; tags: N-terminal GST; dsDNA, one strand shown. The method, boiled down:
as §1

The target in a further experiment is T3, ELK4 (Homo sapiens, UniProt P28324-2 1-405).
T3 sequence: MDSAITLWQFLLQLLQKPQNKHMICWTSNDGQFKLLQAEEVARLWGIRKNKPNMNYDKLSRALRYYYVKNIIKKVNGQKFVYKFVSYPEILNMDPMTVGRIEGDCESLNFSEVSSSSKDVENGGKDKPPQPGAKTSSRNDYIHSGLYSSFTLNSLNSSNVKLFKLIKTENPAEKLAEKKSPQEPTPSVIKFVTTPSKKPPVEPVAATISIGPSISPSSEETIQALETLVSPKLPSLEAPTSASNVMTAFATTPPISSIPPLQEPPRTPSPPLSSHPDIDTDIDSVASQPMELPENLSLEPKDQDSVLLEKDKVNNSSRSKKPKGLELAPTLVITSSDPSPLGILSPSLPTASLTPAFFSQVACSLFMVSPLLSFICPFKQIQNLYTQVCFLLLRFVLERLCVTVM
The settings on record: protein: recombinant; tags: N-terminal GST; dsDNA, one strand shown. In short, it runs like this:
as §1

The target of another experiment is T4, ETV2 (Homo sapiens, UniProt O00321 1-342).
T4 sequence: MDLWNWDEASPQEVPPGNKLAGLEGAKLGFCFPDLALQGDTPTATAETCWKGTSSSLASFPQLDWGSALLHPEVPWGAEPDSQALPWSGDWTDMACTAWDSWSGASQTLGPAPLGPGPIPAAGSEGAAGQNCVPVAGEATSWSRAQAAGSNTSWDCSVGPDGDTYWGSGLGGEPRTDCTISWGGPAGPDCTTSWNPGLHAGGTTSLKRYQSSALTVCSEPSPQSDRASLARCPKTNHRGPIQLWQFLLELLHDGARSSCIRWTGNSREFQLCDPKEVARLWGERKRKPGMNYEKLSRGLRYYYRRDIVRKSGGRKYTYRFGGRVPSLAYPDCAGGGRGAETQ
The settings on record: protein: recombinant; tags: N-terminal GST; dsDNA, one strand shown. The method, boiled down: as §1

The next experiment addresses T5, ELF3 (Homo sapiens, UniProt P78545 1-371).
T5 sequence: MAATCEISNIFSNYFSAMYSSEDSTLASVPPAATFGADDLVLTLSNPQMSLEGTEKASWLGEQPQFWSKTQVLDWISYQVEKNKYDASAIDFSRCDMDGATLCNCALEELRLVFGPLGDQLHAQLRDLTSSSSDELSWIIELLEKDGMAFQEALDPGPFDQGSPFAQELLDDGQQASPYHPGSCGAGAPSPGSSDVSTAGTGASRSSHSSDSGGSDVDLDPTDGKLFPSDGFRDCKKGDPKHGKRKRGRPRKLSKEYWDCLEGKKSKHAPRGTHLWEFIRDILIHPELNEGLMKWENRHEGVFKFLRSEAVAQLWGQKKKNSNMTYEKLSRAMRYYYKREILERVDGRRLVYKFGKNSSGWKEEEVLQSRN
The settings on record: protein: recombinant; tags: N-terminal GST; dsDNA, one strand shown. In short, it runs like this: as §1

For a further experiment, the target named is CRX (Homo sapiens, UniProt O43186 1-299). The settings on record: protein: recombinant; tags: N-terminal GST; dsDNA, one strand shown. The method, boiled down: as §1
Another experiment concerns the target ETV1 (Homo sapiens, UniProt P50549 1-477). The settings on record: protein: recombinant; tags: N-terminal GST; dsDNA, one strand shown. The method, boiled down:
as §1

The next experiment addresses T6, ERF (Homo sapiens, UniProt P50548 1-548).
T6 sequence: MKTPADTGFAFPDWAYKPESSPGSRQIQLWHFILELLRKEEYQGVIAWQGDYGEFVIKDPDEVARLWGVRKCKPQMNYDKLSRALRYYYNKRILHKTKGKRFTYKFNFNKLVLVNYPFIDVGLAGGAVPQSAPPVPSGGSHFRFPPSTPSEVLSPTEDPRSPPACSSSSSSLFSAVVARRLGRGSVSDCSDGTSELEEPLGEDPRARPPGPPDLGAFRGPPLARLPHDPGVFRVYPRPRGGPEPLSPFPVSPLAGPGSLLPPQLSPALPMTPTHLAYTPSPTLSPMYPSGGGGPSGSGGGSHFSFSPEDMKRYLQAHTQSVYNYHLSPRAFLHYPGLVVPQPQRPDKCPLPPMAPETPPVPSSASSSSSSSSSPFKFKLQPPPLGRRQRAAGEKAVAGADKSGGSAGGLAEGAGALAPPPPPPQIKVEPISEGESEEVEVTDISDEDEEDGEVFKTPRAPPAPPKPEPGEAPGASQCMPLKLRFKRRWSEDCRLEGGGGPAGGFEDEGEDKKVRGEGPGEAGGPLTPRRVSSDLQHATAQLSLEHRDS
The settings on record: protein: recombinant; tags: N-terminal GST; dsDNA, one strand shown. The method, boiled down: as §1

In another experiment the target is T7, ETV3L (Homo sapiens, UniProt Q6ZN32 1-361).
T7 sequence: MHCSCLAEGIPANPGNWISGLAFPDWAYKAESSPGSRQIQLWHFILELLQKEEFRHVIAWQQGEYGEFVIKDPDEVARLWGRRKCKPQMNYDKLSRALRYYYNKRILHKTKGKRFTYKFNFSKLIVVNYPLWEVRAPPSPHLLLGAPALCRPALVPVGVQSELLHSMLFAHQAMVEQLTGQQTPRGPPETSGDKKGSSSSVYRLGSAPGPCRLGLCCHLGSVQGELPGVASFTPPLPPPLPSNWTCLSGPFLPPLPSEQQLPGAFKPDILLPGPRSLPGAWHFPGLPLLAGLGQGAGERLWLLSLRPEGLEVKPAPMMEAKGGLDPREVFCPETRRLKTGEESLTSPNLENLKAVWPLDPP
The settings on record: protein: recombinant; tags: N-terminal GST; dsDNA, one strand shown. In short, it runs like this: as §1

The target in another experiment is T8, ETS2 (Homo sapiens, UniProt P15036 1-469).
T8 sequence: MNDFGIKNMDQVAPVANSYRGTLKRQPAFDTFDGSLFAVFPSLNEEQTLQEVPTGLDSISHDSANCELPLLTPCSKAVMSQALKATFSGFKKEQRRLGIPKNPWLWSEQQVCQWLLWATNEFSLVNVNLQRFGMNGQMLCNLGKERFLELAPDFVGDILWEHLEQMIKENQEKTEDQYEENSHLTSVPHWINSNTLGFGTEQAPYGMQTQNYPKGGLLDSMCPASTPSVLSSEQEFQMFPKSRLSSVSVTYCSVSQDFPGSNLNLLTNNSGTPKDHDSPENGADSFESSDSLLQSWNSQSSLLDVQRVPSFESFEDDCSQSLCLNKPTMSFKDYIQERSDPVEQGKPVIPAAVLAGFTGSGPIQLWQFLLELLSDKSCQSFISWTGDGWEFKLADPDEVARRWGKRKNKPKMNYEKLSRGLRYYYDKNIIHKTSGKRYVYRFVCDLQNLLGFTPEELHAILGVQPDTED
The settings on record: protein: recombinant; tags: N-terminal GST; dsDNA, one strand shown. In short, it runs like this: as §1

The next experiment deals with T9, SPDEF (Homo sapiens, UniProt O95238 1-335).
T9 sequence: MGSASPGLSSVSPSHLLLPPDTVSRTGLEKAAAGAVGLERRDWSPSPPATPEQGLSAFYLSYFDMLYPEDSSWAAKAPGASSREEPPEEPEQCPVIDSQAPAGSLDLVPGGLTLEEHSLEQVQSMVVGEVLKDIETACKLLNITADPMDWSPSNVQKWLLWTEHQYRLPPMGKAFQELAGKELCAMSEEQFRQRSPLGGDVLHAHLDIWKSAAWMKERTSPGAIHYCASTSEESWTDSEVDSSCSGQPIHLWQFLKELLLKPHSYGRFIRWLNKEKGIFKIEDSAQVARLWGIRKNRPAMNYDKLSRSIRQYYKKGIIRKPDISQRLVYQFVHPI
The settings on record: protein: recombinant; tags: N-terminal GST; dsDNA, one strand shown. In short, it runs like this:
as §1

In a further experiment the target is T10, ETV7 (Homo sapiens, UniProt Q9Y603 1-341).
T10 sequence: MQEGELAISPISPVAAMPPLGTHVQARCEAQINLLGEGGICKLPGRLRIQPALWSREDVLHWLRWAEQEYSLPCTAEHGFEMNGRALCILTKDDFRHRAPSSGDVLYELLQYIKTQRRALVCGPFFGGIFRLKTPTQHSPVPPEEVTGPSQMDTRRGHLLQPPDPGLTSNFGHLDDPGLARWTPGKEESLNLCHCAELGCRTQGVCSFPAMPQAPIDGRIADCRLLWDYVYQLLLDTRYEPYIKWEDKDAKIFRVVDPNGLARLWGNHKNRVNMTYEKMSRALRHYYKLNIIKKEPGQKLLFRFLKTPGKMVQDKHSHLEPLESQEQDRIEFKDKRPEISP
The settings on record: protein: recombinant; tags: N-terminal GST; dsDNA, one strand shown. In short, it runs like this: as §1

The target in another experiment is T11, ELF5 (Homo sapiens, UniProt Q9UKW6-2 1-255).
T11 sequence: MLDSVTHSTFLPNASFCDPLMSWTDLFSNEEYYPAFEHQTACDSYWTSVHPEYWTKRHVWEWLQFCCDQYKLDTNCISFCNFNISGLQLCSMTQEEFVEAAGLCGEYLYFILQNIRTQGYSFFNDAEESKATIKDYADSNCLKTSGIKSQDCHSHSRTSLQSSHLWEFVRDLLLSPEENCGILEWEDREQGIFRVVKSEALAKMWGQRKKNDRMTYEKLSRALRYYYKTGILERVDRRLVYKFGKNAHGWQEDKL
The settings on record: protein: recombinant; tags: N-terminal GST; dsDNA, one strand shown. The method, boiled down: as §1

Another experiment addresses T12, ETV3 (Homo sapiens, UniProt P41162-2 1-143).
T12 sequence: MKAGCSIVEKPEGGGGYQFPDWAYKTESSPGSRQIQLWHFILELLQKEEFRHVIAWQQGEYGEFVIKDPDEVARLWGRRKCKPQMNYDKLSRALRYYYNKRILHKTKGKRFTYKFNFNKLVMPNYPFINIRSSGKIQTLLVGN
The settings on record: protein: recombinant; tags: N-terminal GST; dsDNA, one strand shown. In short, it runs like this:
as §1

Another experiment deals with ETV6 (Homo sapiens, UniProt P41212 1-452). The settings on record: protein: recombinant; tags: N-terminal GST; dsDNA, one strand shown. In short, it runs like this:
as §1

Chain of ETV5 (P41161 whole entry): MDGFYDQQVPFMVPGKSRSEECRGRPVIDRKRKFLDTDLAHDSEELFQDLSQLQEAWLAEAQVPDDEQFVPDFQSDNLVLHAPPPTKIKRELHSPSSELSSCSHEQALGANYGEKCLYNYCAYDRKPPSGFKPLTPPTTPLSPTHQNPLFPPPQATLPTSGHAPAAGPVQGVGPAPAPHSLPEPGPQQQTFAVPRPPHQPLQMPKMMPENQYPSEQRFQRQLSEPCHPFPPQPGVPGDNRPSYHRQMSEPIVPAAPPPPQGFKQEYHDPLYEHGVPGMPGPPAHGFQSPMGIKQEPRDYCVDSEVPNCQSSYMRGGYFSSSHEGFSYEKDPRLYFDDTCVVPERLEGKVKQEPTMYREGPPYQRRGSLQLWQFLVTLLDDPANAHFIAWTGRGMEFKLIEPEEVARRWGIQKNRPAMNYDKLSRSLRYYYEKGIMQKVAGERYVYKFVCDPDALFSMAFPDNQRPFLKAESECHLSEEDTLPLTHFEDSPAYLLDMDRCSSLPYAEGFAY
Chain of HSF1 (Q00613 whole entry): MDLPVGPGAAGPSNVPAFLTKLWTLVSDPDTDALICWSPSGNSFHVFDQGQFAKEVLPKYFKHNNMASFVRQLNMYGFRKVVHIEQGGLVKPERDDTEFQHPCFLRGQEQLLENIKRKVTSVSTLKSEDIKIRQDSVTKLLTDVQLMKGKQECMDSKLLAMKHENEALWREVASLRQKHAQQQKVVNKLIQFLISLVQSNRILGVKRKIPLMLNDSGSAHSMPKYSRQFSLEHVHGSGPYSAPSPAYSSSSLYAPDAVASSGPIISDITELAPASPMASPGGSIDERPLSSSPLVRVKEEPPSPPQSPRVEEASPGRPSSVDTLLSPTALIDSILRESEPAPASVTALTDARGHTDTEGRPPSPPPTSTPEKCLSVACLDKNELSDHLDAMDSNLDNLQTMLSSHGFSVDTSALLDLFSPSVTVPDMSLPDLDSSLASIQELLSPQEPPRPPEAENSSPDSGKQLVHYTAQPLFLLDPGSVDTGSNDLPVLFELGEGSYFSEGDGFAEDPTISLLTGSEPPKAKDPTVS
Chain of ETV1 (P50549 whole entry): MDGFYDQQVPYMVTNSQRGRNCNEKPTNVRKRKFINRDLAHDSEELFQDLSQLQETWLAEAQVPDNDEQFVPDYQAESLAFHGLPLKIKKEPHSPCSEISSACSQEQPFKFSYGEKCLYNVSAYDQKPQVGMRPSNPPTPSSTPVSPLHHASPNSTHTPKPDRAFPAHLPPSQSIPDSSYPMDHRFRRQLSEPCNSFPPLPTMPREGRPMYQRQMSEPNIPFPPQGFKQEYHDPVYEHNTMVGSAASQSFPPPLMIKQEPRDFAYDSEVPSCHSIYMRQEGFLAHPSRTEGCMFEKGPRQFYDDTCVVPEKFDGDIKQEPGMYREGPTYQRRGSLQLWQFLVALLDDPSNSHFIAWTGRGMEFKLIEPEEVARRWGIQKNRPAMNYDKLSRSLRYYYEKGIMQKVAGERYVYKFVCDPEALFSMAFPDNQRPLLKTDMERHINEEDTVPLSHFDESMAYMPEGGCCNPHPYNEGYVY
Chain of CRX (O43186 whole entry): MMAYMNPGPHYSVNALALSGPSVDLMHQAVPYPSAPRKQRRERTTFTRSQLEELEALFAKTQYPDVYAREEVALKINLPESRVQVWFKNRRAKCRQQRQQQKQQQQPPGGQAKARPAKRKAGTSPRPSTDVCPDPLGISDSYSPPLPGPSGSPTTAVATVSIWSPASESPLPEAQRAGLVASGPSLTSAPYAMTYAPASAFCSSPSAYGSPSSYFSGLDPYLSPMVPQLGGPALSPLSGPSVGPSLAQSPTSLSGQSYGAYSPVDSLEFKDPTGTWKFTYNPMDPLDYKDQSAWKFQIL
Chain of ELF4 (Q99607 whole entry): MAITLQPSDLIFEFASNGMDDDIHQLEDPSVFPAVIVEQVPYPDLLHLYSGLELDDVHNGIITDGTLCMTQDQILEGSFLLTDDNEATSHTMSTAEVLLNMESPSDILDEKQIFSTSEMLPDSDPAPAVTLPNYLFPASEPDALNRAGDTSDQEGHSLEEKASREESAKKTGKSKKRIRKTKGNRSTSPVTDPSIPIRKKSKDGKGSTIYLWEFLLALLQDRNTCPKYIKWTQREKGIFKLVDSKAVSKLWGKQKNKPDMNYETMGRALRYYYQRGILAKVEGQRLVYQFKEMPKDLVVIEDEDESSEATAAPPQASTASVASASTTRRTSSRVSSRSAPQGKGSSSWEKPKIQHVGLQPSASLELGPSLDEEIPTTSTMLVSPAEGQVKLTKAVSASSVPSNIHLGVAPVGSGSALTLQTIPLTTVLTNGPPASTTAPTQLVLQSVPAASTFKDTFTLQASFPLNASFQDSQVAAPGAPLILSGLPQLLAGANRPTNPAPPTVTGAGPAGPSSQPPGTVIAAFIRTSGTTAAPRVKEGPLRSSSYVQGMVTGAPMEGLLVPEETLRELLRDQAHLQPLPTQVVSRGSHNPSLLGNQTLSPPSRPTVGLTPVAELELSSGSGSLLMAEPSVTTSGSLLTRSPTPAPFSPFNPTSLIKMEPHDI
Chain of ETV6 (P41212 whole entry): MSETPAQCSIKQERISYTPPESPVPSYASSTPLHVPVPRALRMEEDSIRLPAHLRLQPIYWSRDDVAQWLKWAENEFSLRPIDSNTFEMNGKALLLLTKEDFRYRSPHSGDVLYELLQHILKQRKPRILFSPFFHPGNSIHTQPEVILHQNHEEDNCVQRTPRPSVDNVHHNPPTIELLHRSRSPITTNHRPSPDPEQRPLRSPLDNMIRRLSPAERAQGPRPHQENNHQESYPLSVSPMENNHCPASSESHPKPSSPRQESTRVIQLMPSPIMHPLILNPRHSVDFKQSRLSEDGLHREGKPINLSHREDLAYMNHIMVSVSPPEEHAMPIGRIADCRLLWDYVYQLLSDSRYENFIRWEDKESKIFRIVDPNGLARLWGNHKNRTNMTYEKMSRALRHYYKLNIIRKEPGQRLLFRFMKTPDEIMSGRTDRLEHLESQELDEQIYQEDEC

On to ATTCCT, for which the binding signal with FEV was 1.34 fold enrichment (6-mer frequency, TF over GST control); with ETV5 it was 1.39 fold enrichment (6-mer frequency, TF over GST control); with HSF1 it was 1.57 fold enrichment (6-mer frequency, TF over GST control); with SPIC, 1.27 fold enrichment (6-mer frequency, TF over GST control); with ELF4 it was 1.39 fold enrichment (6-mer frequency, TF over GST control); with ELK4, 1.22 fold enrichment (6-mer frequency, TF over GST control). Further, the binding signal with ETV2 is 1.45 fold enrichment (6-mer frequency, TF over GST control); with ELF3, 1.2 fold enrichment (6-mer frequency, TF over GST control); in the experiment with CRX it was 1.33 fold enrichment (6-mer frequency, TF over GST control); with ETV1, 1.28 fold enrichment (6-mer frequency, TF over GST control); with ERF it was 1.2 fold enrichment (6-mer frequency, TF over GST control); with ETV3L, 1.32 fold enrichment (6-mer frequency, TF over GST control). Further, the binding signal in the experiment with ETS2 was 1.39 fold enrichment (6-mer frequency, TF over GST control); with SPDEF, 1.32 fold enrichment (6-mer frequency, TF over GST control); in the experiment with ETV7, 1.39 fold enrichment (6-mer frequency, TF over GST control); with ELF5, 1.68 fold enrichment (6-mer frequency, TF over GST control); with ETV3, 1.47 fold enrichment (6-mer frequency, TF over GST control); in the experiment with ETV6, 1.35 fold enrichment (6-mer frequency, TF over GST control).
